The target in experiment [1] is Paired box protein Pax-6 (Homo sapiens) (UniProt P26367). As to the kind of experiment: ATG_Pax6_CIS: Attagene CIS-FACTORIAL HepG2 Assay for human Paired Box 6 (PAX6) (AID 2282956). Particulars: HepG2 CIS-FACTORIAL PAX6 reporter transcription, RNA readout; actives raise or lower the signal. The method in brief: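 Fluorescent RT-PCR products separated by capillary electrophoresis report PAX6-linked promoter mRNA in HepG2 cells 24 h post-dose. Curves fitted bidirectionally, DMSO as negative control.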

The nature of experiment [2]: ATG_PXRE_CIS: Attagene CIS-FACTORIAL HepG2 Assay for human Pregnane X Receptor Element (PXRE) (AID 2282957). Particulars: HepG2 Attagene CIS-FACTORIAL PXRE reporter, mRNA; actives raise or lower the signal. The method, boiled down: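 Reporter transcripts under endogenous PXR-responsive cis-regulation quantified from total RNA of transfected HepG2 cells 24 h post-dosing, via RT-PCR with fluorescent primer extension and capillary electrophoresis. Gain or loss of signal fitted against DMSO baseline.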

Experiment [3] in a line: ATG_RORE_CIS: Attagene CIS-FACTORIAL HepG2 Assay for human RAR-related Orphan Receptor Element (RORE) (AID 2282959). Particulars: HepG2 Attagene cis-factorial RORE reporter, mRNA; actives raise or lower the signal. The method in brief:
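A 24-hour exposure of transfected HepG2 hepatoma cells precedes RNA isolation and reporter RT-PCR. Labeled products are digested with HpaI and resolved by capillary electrophoresis, with gain or loss of signal scored relative to DMSO.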

Experiment [4] can be described thus: ATG_Sox_CIS: Attagene CIS-FACTORIAL HepG2 Assay for human SRY-box transcription factor (SOX) (AID 2282960). The following applies: HepG2 Attagene cis-factorial SOX reporter, mRNA; actives raise or lower the signal. The method, boiled down: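 HepG2, cis reporter units, 24 h exposure. Reporter mRNA: RT-PCR → FAM labelling → HpaI → CE fluorescence. Bidirectional fit vs DMSO.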

In experiment [5] the target is Transcription factor Sp1 (Homo sapiens) (UniProt P08047). As to the kind of experiment: ATG_Sp1_CIS: Attagene CIS-FACTORIAL HepG2 Assay for human Specificity Protein 1 (Sp1) (AID 2282961). Particulars: HepG2 Sp1 cis-reporter transcription, actives raise or lower the signal. The method in brief: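 Liver-derived HepG2 cells, cis-element reporter library, 24 h treatment; RNA isolated, cDNA amplified with reporter-specific primers, FAM-labeled fragments sized on capillary analyzer. DMSO baseline, bidirectional curve fit.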

The nature of experiment [6]: ATG_SREBP_CIS: Attagene CIS-FACTORIAL HepG2 Assay for human Sterol Regulatory Element Binding (SREBP) (AID 2282962). Particulars: HepG2 Attagene cis-factorial SREBP reporter, mRNA; actives raise or lower the signal. The method, boiled down: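 Endogenous factor activity is measured in HepG2 through multiplexed reporter units under cis-element control. Following a 24 h incubation, reporter transcripts are reverse-transcribed, PCR-amplified and sized by capillary electrophoresis; activity is fitted in both directions relative to DMSO.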

The target in experiment [7] is Signal transducer and activator of transcription 3 (Homo sapiens) (UniProt P40763). As to the kind of experiment: ATG_STAT3_CIS: Attagene CIS-FACTORIAL HepG2 Assay for human Signal Transducer and Activator of Transcription 3 (STAT3) (AID 2282963). Particulars: HepG2, Attagene cis-factorial STAT3 reporter transcription; actives raise or lower the signal. The method in brief:
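Fluorescence intensity of 6-FAM-labelled reporter fragments, separated by capillary electrophoresis after RT-PCR, gave the signal. Cells were HepG2 transfected with cis-element reporter units and treated 24 h; fitting was bidirectional relative to DMSO.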

Experiment [8] can be described thus: ATG_TA_CIS: Attagene CIS-FACTORIAL HepG2 Assay for human TA Basal Promoter (AID 2282964). Particulars: HepG2 Attagene CIS-factorial TA basal promoter reporter; actives raise or lower the signal. The method, boiled down: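 Background internal-marker endpoint from a 52-component HepG2 cis-reporter panel. Cells treated 24 h; reporter transcripts quantified via RT-PCR and CE fluorescence against DMSO baseline.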

The nature of experiment [9]: ATG_TCF_b_cat_CIS: Attagene CIS-FACTORIAL HepG2 Assay for human T-Cell-Factor with beta-catenin (TCF/b-cat) (AID 2282965). Particulars: HepG2 TCF/beta-catenin cis-reporter transcription, actives raise or lower the signal. The method, boiled down: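 Cells of the HepG2 line carry transiently transfected reporter units whose promoters respond to endogenous factors. Twenty-four hours post-dosing, reporter mRNA induction is measured by fluorescent RT-PCR and capillary electrophoresis, with DMSO as baseline.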

A short description of experiment [10]: ATG_TAL_CIS: Attagene CIS-FACTORIAL HepG2 Assay for human TAL Basal Promoter (AID 2282966).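 Further: background control endpoint measuring basal TAL promoter reporter mRNA not a specific factor.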 Particulars: HepG2 Attagene cis-factorial TAL promoter reporter; actives raise or lower the signal. The method in brief: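 Background-control endpoint: basal TAL promoter reporter transcripts in transiently transfected HepG2, measured 24 h after dosing. Read-out by RT-PCR with fluorescent primer extension and capillary electrophoresis; gain or loss of signal fitted relative to DMSO.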

A short description of experiment [11]: ATG_TGFb_CIS: Attagene CIS-FACTORIAL HepG2 Assay for human Transforming Growth Factor (TGF) (AID 2282967). Particulars: HepG2 Attagene CIS TGFb reporter, mRNA transcription; actives raise or lower the signal. The method, boiled down:
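Liver HepG2 line, cis-factorial reporter panel, 24 h dosing. Quantitation: RT-PCR products labeled with 6-FAM, cut with HpaI, resolved by capillary electrophoresis; DMSO-referenced bidirectional analysis.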

A short description of experiment [12]: ATG_VDRE_CIS: Attagene CIS-FACTORIAL HepG2 Assay for human Vitamin D Receptor Element (VDRE) (AID 2282968). Particulars: HepG2 VDRE cis-reporter transcription, actives raise or lower the signal. The method in brief: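 Compounds were applied for 24 h to HepG2 cells transfected with promoter-regulated reporter units. Total RNA was reverse-transcribed, and reporter amplicons were fluorescently labelled and sized by capillary electrophoresis.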

In experiment [13] the target is Nuclear receptor subfamily 1 group I member 3 (Homo sapiens) (UniProt Q14994). Put plainly: ATG_CAR_TRANS: Attagene TRANS-FACTORIAL HepG2 Assay for human Constitutive Androstane Receptor (CAR) (AID 2282969; active means hit-call score of the fitted dose curve at least 0.9, where 1 is the maximum;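 further: activators raise reporter mRNA above DMSO so AC50 marks induction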). The following applies: HepG2 Attagene TRANS-FACTORIAL CAR reporter. The method in brief:
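Transiently transfected HepG2, multiplex TRANS reporters (CAR-Gal4 chimera driving GAL4-UAS reporter). 24 h dosing. Readout: reporter transcript by RT-PCR + capillary electrophoresis, fluorescence intensity; positive direction vs DMSO.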

Experiment [14] concerns the target Steroid hormone receptor ERR1 (Homo sapiens) (UniProt P11474). Put plainly: ATG_ERRa_TRANS: Attagene TRANS-FACTORIAL HepG2 Assay for human Estrogen-Related Receptor alpha (ERRa) (AID 2282971; active means hit-call score of the fitted dose curve at least 0.9, where 1 is the maximum). The following applies: HepG2 Attagene TRANS reporter, ERRa transactivation. The method, boiled down: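 Reporter transcripts from ERRa-Gal4 chimera activity measured in transiently transfected human HepG2 cells 24 hours after dosing, using RT-PCR with 6-FAM primer extension, HpaI digestion and capillary electrophoresis; DMSO is baseline.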

The target of experiment [15] is X-box-binding protein 1 (Homo sapiens) (UniProt P17861). As to the kind of experiment: ATG_Xbp1_CIS: Attagene CIS-FACTORIAL HepG2 Assay for human X-box Binding Protein 1 (XBP1) (AID 2282972). The following applies: HepG2 XBP1 cis-element reporter, Attagene multiplex; actives raise or lower the signal. The method in brief: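 Multiplexed cis-reporter readout in transfected HepG2 liver cells. Exposure lasted 24 hours. Activity in either direction was fitted against DMSO as negative control and baseline.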

Experiment [16] can be described thus: ATG_GAL4_TRANS: Attagene TRANS-FACTORIAL HepG2 Assay for GAL4 (Internal Marker) (AID 2282976; active means hit-call score of the fitted dose curve at least 0.9, where 1 is the maximum). Particulars: HepG2 Attagene TRANS GAL4 internal marker reporter. The method in brief: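 In transfected human HepG2 liver cells dosed 24 h, GAL4 reporter mRNA serves as a baseline marker. Detection by RT-PCR with fluorescent capillary electrophoresis, activity fitted upward relative to DMSO.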

Experiment [17] is described as follows: ATG_M_19_TRANS: Attagene TRANS-FACTORIAL HepG2 Assay for M19 Transcription Factor (Internal Marker) (AID 2282974; active means hit-call score of the fitted dose curve at least 0.9, where 1 is the maximum). The following applies: HepG2 Attagene TRANS-FACTORIAL M19 internal marker reporter. The method, boiled down:
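Transfected HepG2 (GAL4-UAS MRTUs), 24 h compound, TriZol RNA, DNase-treated RT, reporter PCR, FAM label, HpaI digest, CE fluorescence; gain vs DMSO.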

A short description of experiment [18]: ATG_PPRE_CIS: Attagene CIS-FACTORIAL HepG2 Assay for human Peroxisome Proliferator-activated Response Element (PPRE) (AID 2282958). Particulars: HepG2 PPRE cis-element reporter, Attagene transcription factor profiling; actives raise or lower the signal. The method in brief: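 PPRE activity in HepG2: transient cis-reporter transfection, 24 h compound incubation, reporter mRNA by RT-PCR and CE fluorescence; gain/loss fitted against DMSO.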

Experiment [19] deals with Estrogen receptor (Homo sapiens) (UniProt P03372). Put plainly: ATG_ERa_TRANS: Attagene TRANS-FACTORIAL HepG2 Assay for human Estrogen Receptor alpha (ERa) (AID 2282970; active means hit-call score of the fitted dose curve at least 0.9, where 1 is the maximum). The following applies: HepG2 Attagene TRANS ERa GAL4 reporter, mRNA. The method in brief:
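Reporter transcripts were measured 24 h after dosing by RT-PCR with fluorescent primer extension and capillary electrophoresis. The system is transiently transfected HepG2 expressing exogenous NR-Gal4 chimeras driving GAL4-UAS reporters; DMSO is the baseline.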

Results filed as inconclusive are left out. Activity calls are given as the source filed them. How the source made its calls, unless noted: active means hit-call score of the fitted dose curve at least 0.9, where 1 is the maximum; inactive means score below 0.9.

Paired box protein Pax-6 (Homo sapiens), sequence (P26367 whole entry, looked up): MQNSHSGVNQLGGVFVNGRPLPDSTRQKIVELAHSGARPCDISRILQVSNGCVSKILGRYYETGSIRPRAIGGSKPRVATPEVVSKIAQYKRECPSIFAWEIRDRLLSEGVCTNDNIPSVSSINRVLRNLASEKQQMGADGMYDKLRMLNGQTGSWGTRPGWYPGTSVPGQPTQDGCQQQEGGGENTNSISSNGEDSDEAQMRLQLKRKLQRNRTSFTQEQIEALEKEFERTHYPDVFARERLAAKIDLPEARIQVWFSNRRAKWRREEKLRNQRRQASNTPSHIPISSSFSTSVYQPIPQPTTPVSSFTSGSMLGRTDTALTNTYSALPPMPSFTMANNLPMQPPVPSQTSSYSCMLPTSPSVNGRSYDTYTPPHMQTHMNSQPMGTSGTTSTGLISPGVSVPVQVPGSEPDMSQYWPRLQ
Transcription factor Sp1 (Homo sapiens), sequence (P08047 whole entry, looked up, the tested form may be a part): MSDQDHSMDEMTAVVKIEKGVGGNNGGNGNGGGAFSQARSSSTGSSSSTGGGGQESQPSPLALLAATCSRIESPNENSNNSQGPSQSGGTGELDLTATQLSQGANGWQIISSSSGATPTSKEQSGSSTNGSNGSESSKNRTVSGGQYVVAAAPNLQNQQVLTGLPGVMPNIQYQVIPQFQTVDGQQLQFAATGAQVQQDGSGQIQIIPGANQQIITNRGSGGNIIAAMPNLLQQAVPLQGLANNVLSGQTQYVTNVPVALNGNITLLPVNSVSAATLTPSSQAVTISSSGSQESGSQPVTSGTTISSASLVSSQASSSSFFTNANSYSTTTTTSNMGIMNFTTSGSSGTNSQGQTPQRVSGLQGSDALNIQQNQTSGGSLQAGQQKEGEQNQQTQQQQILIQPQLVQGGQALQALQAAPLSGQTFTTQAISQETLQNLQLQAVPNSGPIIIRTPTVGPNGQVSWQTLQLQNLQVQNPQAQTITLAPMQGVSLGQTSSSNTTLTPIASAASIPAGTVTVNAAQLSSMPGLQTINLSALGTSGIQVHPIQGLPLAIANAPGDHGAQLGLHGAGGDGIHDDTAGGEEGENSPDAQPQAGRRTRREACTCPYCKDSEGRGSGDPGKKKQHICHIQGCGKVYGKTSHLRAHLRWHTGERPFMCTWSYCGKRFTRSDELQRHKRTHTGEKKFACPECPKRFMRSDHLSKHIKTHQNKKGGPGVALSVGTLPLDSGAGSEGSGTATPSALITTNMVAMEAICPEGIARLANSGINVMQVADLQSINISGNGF
X-box-binding protein 1 (Homo sapiens), sequence (P17861 whole entry, looked up): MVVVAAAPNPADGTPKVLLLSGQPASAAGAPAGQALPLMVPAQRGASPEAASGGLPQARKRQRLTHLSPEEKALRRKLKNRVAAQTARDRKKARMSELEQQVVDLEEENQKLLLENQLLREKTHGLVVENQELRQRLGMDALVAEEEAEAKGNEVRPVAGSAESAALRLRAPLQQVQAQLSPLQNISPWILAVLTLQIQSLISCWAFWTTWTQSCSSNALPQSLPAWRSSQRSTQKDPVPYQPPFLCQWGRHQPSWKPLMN
Signal transducer and activator of transcription 3 (Homo sapiens), sequence (P40763 whole entry, looked up, the tested form may be a part): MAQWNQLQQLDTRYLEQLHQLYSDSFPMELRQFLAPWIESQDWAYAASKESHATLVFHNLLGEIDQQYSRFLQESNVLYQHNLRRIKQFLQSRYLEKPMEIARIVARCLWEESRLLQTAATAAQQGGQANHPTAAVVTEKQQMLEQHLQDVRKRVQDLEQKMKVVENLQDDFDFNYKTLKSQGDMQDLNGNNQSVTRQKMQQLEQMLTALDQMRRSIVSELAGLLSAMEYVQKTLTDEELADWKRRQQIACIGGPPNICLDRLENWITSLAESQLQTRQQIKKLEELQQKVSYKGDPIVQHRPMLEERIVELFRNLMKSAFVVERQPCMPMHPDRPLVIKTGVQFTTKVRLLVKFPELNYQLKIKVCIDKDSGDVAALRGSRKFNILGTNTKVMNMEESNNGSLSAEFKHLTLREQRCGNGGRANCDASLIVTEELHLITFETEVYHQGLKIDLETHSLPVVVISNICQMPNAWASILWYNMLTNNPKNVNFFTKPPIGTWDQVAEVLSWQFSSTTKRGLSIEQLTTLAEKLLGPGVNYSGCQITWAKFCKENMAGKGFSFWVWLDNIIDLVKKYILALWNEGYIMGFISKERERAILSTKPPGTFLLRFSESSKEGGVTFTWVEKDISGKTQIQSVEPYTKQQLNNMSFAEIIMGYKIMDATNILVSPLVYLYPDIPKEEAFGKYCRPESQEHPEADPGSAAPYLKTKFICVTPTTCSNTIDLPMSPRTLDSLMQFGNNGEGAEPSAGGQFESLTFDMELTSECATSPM
Estrogen receptor (Homo sapiens), sequence (P03372 whole entry, looked up, the tested form may be a part): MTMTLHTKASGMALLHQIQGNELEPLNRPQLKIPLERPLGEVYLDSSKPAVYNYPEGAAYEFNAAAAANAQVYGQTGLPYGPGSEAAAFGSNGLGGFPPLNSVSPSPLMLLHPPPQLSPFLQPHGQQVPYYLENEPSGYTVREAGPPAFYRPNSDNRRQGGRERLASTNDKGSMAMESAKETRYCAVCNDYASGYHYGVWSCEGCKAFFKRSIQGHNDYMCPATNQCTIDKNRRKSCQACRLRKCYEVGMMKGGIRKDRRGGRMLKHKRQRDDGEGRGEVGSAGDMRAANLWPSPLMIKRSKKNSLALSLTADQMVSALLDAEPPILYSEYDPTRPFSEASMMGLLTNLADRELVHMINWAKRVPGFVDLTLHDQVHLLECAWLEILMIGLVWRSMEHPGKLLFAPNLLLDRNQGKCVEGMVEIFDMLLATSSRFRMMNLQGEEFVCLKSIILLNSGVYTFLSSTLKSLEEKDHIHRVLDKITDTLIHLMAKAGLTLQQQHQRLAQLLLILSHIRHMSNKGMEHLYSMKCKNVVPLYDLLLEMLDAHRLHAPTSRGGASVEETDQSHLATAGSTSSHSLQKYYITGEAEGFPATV
Steroid hormone receptor ERR1 (Homo sapiens), sequence (P11474 whole entry, looked up, the tested form may be a part): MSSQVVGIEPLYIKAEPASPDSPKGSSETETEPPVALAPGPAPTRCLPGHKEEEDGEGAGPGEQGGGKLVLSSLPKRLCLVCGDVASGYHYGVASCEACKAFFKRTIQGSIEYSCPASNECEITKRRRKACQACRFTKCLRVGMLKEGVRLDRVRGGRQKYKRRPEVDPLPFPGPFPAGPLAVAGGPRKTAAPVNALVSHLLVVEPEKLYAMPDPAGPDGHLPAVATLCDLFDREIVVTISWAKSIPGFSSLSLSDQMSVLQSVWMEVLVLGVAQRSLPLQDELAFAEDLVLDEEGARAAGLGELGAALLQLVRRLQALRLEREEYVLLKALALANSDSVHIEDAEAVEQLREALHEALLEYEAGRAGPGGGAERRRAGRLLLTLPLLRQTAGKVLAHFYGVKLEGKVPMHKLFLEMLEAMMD
Nuclear receptor subfamily 1 group I member 3 (Homo sapiens), sequence (Q14994 whole entry, looked up, the tested form may be a part): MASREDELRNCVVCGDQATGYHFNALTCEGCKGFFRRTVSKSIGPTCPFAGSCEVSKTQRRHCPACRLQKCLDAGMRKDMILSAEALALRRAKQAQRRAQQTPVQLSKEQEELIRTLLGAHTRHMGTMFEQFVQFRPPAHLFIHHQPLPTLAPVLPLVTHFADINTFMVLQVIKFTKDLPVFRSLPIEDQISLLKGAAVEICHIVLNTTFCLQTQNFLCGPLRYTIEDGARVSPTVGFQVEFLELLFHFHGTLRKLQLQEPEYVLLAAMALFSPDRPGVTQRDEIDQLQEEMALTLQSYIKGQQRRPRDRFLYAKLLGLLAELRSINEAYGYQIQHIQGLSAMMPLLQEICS

Regarding `c1ccc(N=Nc2ccccc2)cc1`, the compound was called inactive in experiment [1], in experiment [2], in experiment [3], in [4], in [5] and in experiment [6]. Besides, the compound was called inactive in experiment [7], in experiment [8], in experiment [9], in experiment [10], in [11] and in experiment [12]. The call in [13], in [14], in [15] and in experiment [16] was inactive.

With `[Cl-].[Cl-].[Hg+2]`, the call in experiment [1], in experiment [2], in experiment [3], in [4], in [5] and in [7] was inactive. In addition, the outcome in experiment [8], in [9], in experiment [10], in [11], in experiment [12] and in experiment [15] was inactive. Besides, the call in [17] was inactive. Moreover, the AC50 in experiment [6] is 51 µM (active).

Consider `Cc1ccc(N)c(N)c1`, for which the outcome in [1], in experiment [2], in [4], in experiment [5], in experiment [6] and in [7] was inactive. In addition, the result in experiment [8], in experiment [9], in experiment [10], in experiment [11], in [12] and in [15] was inactive. The AC50 in experiment [3] was 31.2 µM (active).

Regarding `O=C(O)C1C2CCC(O2)C1C(=O)O` (stereo not given), the AC50 is 123 µM (active) in [1]; 68.6 µM (active) in experiment [2]; 100 µM (active) in experiment [3]; 100 µM (active) in experiment [5]; 100 µM (active) in [12]; 100 µM (active) in experiment [15]. Also, the call in experiment [4], in experiment [6], in experiment [7], in [8], in [9] and in experiment [10] was inactive. Besides, the result in experiment [11] was inactive.

In the case of `COP(=S)(OC)SCN1C(=O)c2ccccc2C1=O`, the compound was called inactive in experiment [1], in experiment [18], in experiment [4], in experiment [5], in experiment [6] and in experiment [7]. The call in experiment [8], in experiment [9], in [10], in [11], in [15] and in experiment [17] was inactive. Besides, the AC50 in experiment [2] was 26.8 µM (active).

As for `CC(C)COC(=O)c1ccccc1C(=O)OCC(C)C`, the AC50 in [1] is 100 µM (active); in experiment [2], 26.1 µM (active); in experiment [3] it was 44.3 µM (active); in [8] it was 56.4 µM (active); in experiment [15], 65.8 µM (active). The outcome in [4], in experiment [5], in experiment [6], in [7], in experiment [9] and in experiment [10] was inactive. For the same compound, the compound was called inactive in experiment [11], in experiment [19] and in [17].

`O=C(Oc1ccc(Br)cc1)N1CCN2CCC1CC2`: the call in experiment [1], in experiment [18], in experiment [4], in experiment [5], in experiment [6] and in experiment [7] was inactive. Further, the outcome in experiment [8], in experiment [10], in [11], in experiment [12], in experiment [19] and in [15] was inactive. The compound was called inactive in [17] and in [16]. For the same compound, the AC50 in experiment [2] is 26 µM (active); in experiment [9], 43.3 µM (active).

In the case of `Nc1ccc([N+](=O)[O-])cc1`, the result in experiment [1], in experiment [2], in [3], in experiment [4], in experiment [5] and in experiment [6] was inactive. For the same compound, the compound was called inactive in experiment [7], in experiment [8], in [9], in experiment [10], in experiment [11] and in experiment [12]. In addition, the outcome in experiment [13], in [14], in experiment [15] and in experiment [17] was inactive.

For the origin of these results see PubChem BioAssay (EPA / NIEHS).
